Screening data deposited in PubChem by National Center for Advancing Translational Sciences (NCATS).
Sampled rows, rich in hits. Any-hit rate of the full collection: about 19%.
Lassa entry inh – blocks Lassa virus binding to or entry into cells; Lassa virus pseudotype entry inhibition, cell reporter; Potency, µM (series often up to 37.9 µM), for the others: at the highest dose activity change, negative = inhibition, usual class: inhibitors; AID 540256; 300,000 compounds, 1.2% hits; calls by dose curve; tested in HEK293 cells; note: potency is the fitted concentration of half-maximal effect; % is set by controls: 0 for no effect and ±100 for the full control effect; nearly all actives have a fitted effect of over 50% in size
CHX counter – counter-screen hit for Shiga toxin inhibitors, cycloheximide; AID 2314; 300,000 compounds, 12% hits; max response, %; cell reporter, cycloheximide protein synthesis inhibition counterscreen; in the data active = max response mostly above about 13%, no sharp cut-off; inactive = mostly below about 14%; note: read at 38.3 µM for the half of the compounds with a filed dose; 0% is about no effect
Marburg entry inh – Marburg virus entry inhibition. Marburg virus pseudotyped entry inhibition, cell reporter. Potency, µM (titrated, usually from 37.8 µM), without a hit: at the highest dose activity change, negative = inhibition, usual class: inhibitors. 300,000 compounds, 1.8% hits; calls by dose curve; tested in HEK293 cells; note: potency is the fitted concentration of half-maximal effect; % is set by controls: 0 for no effect and ±100 for the full control effect
Pf growth 48h – inhibits P. falciparum growth in the first generation, 48 h; AID 504832; Potency, µM (doses to about 28.7 µM), for the others: at the highest dose activity change, negative = inhibition, most hits filed as inhibitors; 310,000 compounds, 5.9% hits; P. falciparum luciferase growth in erythrocytes, 48 h; note: potency is the fitted concentration of half-maximal effect; % is set by controls: 0 for no effect and ±100 for the full control effect
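Read-out is firefly luciferase luminescence from an integrated reporter in P. falciparum, so falling signal marks reduced parasite growth. Infected erythrocytes were at 2% hematocrit and 0.1% parasitemia (final) in Albumax-supplemented RPMI 1640.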
Pf growth 96h – P. falciparum growth inhibition at 96 hours; Potency, µM (doses to about 28.7 µM), for the others: at the highest dose activity change, negative = inhibition, most hits filed as inhibitors; 320,000 compounds, 6.9% hits; P. falciparum luciferase reporter growth, 96 h; note: potency is the fitted concentration of half-maximal effect; % is set by controls: 0 for no effect and ±100 for the full control effect
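Luminescence readout: decreased luciferase signal marks inhibited growth of reporter-expressing P. falciparum in infected red cells (2% hematocrit, 0.05% parasitemia final), exposed to compound two generations (96 h, 37 C, 5% CO2).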
Shiga toxin inh – Shiga toxin inhibition; Vero cells, Shiga toxin protein synthesis inhibition reporter; inhibition, % at 38.7 µM; 290,000 compounds, 9.2% hits; in the data active = inhibition mostly above about 28%, no sharp cut-off; inactive = mostly below about 43%; note: 0% is about no effect
The depositor's hits bear a star; ! = a repeat was not active; [ ] = another dose, or the depositor's remark. Unless noted, calls come from the whole dose curve; as a rule, active = well fitted inhibition curve with a large enough effect; inconclusive = small, poorly fitted or top-dose-only effect, or another doubt; inactive = no such curve, though single readings can be large or run the other way.

For COc1ccc(-n2c(-c3ccc(Br)cc3)c[n+]3c2SC(C)C3)cc1 (stereo not given) the results were Lassa entry inh inconclusive, CHX counter 2, Marburg entry inh inconclusive, Pf growth 48h 0.33µM*, Pf growth 96h inconclusive and Shiga toxin inh 19.
Screening O=C(COc1ccc(F)cc1)Nc1cc(Cl)ccc1-n1cncn1 returned Lassa entry inh 22%, Marburg entry inh 32%, Pf growth 48h inconclusive and Pf growth 96h -5%.
For O=C(NC(=S)Nc1ccc(S(=O)(=O)Nc2nccs2)cc1)c1cccnc1 the results were Lassa entry inh -8%, CHX counter 1, Marburg entry inh -1%[46.1 µM], Pf growth 48h -2%, Pf growth 96h 69% and Shiga toxin inh -9.
For c1ccc(SCc2cc(-c3ccccc3)no2)cc1 the results were Lassa entry inh 11%, CHX counter 39*, Marburg entry inh -15%[46.1 µM], Pf growth 48h 237%, Pf growth 96h 313% and Shiga toxin inh 82*.
CCN(c1ccccc1)S(=O)(=O)c1ccc(OC)c(NC(=O)Cc2ccccc2OC)c1 was read as Pf growth 48h 12µM* and Pf growth 96h 13µM*.
For O=C(Nc1nc(-c2ccccc2)cs1)c1cccc(S(=O)(=O)N2CCN(Cc3ccccc3)CC2)c1 the results were Lassa entry inh inconclusive, CHX counter -3, Marburg entry inh inconclusive, Pf growth 96h inconclusive and Shiga toxin inh -4.
For Oc1cccc(CN2CCCCC2)c1 the results were Lassa entry inh 4%, CHX counter -3, Marburg entry inh 24%, Pf growth 48h -10%, Pf growth 96h inconclusive and Shiga toxin inh -6.
For c1ccc(CCc2cccnc2)cc1 the results were Lassa entry inh -1% and Marburg entry inh 9%.
`CC1CCCC(C)N1C(=O)COC(=O)CCC(=O)c1cccs1` (stereo not given) gave Lassa entry inh 2%[46.1 µM] and Marburg entry inh 2%[46.1 µM].
`COc1ccc(CNC(=O)Nc2ccc3c(c2)N(C)C(=O)c2ccccc2S3)cc1OC` gave Lassa entry inh -16%[46.1 µM] and Marburg entry inh 1%[46.1 µM].
Cc1ccc(-n2cccn2)c(CN2CCCC(C(=O)c3ccc4c(c3)OCO4)C2)c1 (stereo not given) was read as Lassa entry inh inconclusive, CHX counter 2, Marburg entry inh 10µM*, Pf growth 48h inconclusive, Pf growth 96h -3% and Shiga toxin inh -7.
Screening CC(NC(=O)C(=O)N1CCCCC1)C(c1cccs1)N1CCN(c2ccccc2)CC1 (stereo not given) returned Lassa entry inh 4%[46.1 µM], CHX counter -2, Marburg entry inh 9%[46.1 µM], Pf growth 48h inconclusive, Pf growth 96h inconclusive and Shiga toxin inh -12.
Screening NC(=O)c1ncn(C2OC(CO)C(O)C2O)n1 (stereo not given) returned Pf growth 48h inconclusive and Pf growth 96h 12µM*.
Cc1cccc(NC(=O)CCS(=O)(=O)c2cc(Br)cc3c2N(C(=O)C2CC2)CC3)c1 was read as Lassa entry inh 8%[46.1 µM] and Marburg entry inh 18%[46.1 µM].
`CCOC(=O)c1ccc(N=c2sc(C(=O)OC)cc(=O)n2CCCN2CCOCC2)cc1` gave CHX counter -7, Marburg entry inh -4%, Pf growth 48h inconclusive, Pf growth 96h 4.7µM*! and Shiga toxin inh -21.
Screening O=C(OCC#CCSc1nnc(-c2ccncc2)o1)c1cccs1 returned Lassa entry inh 9%, CHX counter -1, Marburg entry inh inconclusive, Pf growth 48h -8%, Pf growth 96h 12µM* and Shiga toxin inh -4.
COc1ccc(C2/C=C\CN(C(=O)c3ccc(C)cc3)C(C)C(=O)N2Cc2ccc(F)cc2)cc1 (stereo not given) was read as CHX counter 83* and Shiga toxin inh 144*.
For COCCNc1nc(-c2cc3ccccc3o2)cs1 the results were Lassa entry inh 4µM*, CHX counter 83*, Marburg entry inh inconclusive, Pf growth 48h 238%, Pf growth 96h 0% and Shiga toxin inh 74*.
`Cc1ccc(S(=O)(=O)c2ccc(NC(=O)c3c(F)cccc3F)cc2)cc1` gave CHX counter -4, Pf growth 48h -16%, Pf growth 96h inconclusive and Shiga toxin inh 14.
For CCOC(=O)N1CCN(C(=O)C2CCCN(Cc3nc(-c4ccc(Cl)cc4)oc3C)C2)CC1 (stereo not given) the results were CHX counter -4, Pf growth 96h 10µM* and Shiga toxin inh -1.
`CCN(CC)C(=O)C(C)Oc1cccc2ccccc12` (stereo not given) gave CHX counter 8 and Shiga toxin inh -3.
`CCOC(=O)N1CCN(C(C)C(=O)c2c[nH]c3ccccc23)CC1` (stereo not given) gave Lassa entry inh -9%, CHX counter -2, Marburg entry inh -14%, Pf growth 96h inconclusive and Shiga toxin inh -10.
Screening C=CCNC(=S)NCc1cccnc1 returned Lassa entry inh -24%, CHX counter -3, Marburg entry inh 2%, Pf growth 48h 13%, Pf growth 96h 51% and Shiga toxin inh 9.
For Nc1nc(-c2ccccc2)ns1 the results were Lassa entry inh 3% and Marburg entry inh 0%.
For O=C1c2ccc(-c3nc4ccccc4o3)cc2C(=O)N1Cc1cccnc1 the results were Lassa entry inh 7% and Marburg entry inh 0%.
`Cc1cccnc1NC(=O)CCCc1c[nH]c2ccccc12` gave Lassa entry inh 5%[46.1 µM], CHX counter 3, Marburg entry inh 5%[46.1 µM], Pf growth 48h 105%, Pf growth 96h inconclusive and Shiga toxin inh -3.
`O=C(Nc1cccc(Cl)c1)Nc1ccnc(-c2cccnc2)n1` gave Lassa entry inh 11%[46.1 µM], CHX counter 12, Marburg entry inh inconclusive, Pf growth 48h 10µM*, Pf growth 96h -19% and Shiga toxin inh -3.
`CC(C)CCOP(=O)(c1ccc(N(C)C)cc1)C(Nc1ccccc1)c1ccc(N(C)C)cc1` (stereo not given) gave CHX counter 3, Pf growth 48h inconclusive, Pf growth 96h inconclusive and Shiga toxin inh 5.
`CCC(=O)c1ccc(NC(C)=O)cc1O` gave CHX counter 2, Pf growth 48h inconclusive, Pf growth 96h 34% and Shiga toxin inh 22.
